# Measured values published in article PMC7862700, “An all-to-all approach to the identification of sequence-specific readers for epigenetic DNA modifications on cytosine”.
# Legend:
# Experiment in all cases: DAPPL (digital affinity profiling via proximity ligation, sequencing); 10 mM Tris-HCl pH 7.5, 50 mM NaCl, 1 mM DTT, 4% glycerol, room temperature, 30 min; GST-TFs on glutathione beads, 16-mer random dsDNA library, 0.1% formaldehyde crosslink after washing; high values mean tight binding
# ELF1 = ELF1 (Homo sapiens, UniProt P32519 1-619); details: protein: recombinant; tags: N-terminal GST; dsDNA, one strand shown
# In short: (§1)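 Human transcription factors were made in yeast as GST fusions, captured on glutathione beads and barcoded with DNA. With a tag-only sample included, the pool was incubated with 200 nmole of a random double-stranded 16-mer DNA library in Tris/NaCl/DTT/glycerol buffer at room temperature for 30 min, then crosslinked with 0.1% formaldehyde after washing, ligated by proximity, amplified and sequenced. For binding signal, each hexamer's read frequency for a factor is divided by its frequency for the tag-only sample.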
# ELK3 = molecular target: T1, ELK3 (Homo sapiens, UniProt P41970 1-407); details: protein: recombinant; tags: N-terminal GST; dsDNA, one strand shown
# T1 sequence: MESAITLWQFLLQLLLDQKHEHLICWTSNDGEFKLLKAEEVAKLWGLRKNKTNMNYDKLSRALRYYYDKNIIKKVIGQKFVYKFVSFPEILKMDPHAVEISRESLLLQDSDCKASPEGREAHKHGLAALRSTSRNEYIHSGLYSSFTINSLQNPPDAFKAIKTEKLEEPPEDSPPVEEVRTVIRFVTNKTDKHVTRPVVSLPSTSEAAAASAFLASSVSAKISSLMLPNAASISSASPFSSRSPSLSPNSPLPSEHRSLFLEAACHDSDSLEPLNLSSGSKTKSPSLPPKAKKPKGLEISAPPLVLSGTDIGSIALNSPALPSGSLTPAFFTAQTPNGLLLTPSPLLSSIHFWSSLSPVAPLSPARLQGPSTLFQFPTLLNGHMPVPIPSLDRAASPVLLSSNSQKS
# In short: as §1
# HSF1 = HSF1 (Homo sapiens, UniProt Q00613 1-529); details: protein: recombinant; tags: N-terminal GST; chain copies: 3; dsDNA, one strand shown
# In short: as §1
# CRX = CRX (Homo sapiens, UniProt O43186 1-299); details: protein: recombinant; tags: N-terminal GST; dsDNA, one strand shown
# In short: as §1
# ETV1 = ETV1 (Homo sapiens, UniProt P50549 1-477); details: protein: recombinant; tags: N-terminal GST; dsDNA, one strand shown
# In short: as §1
# SPIC = molecular target: T2, SPIC (Homo sapiens, UniProt Q8N5J4 1-248); details: protein: recombinant; tags: N-terminal GST; dsDNA, one strand shown
# T2 sequence: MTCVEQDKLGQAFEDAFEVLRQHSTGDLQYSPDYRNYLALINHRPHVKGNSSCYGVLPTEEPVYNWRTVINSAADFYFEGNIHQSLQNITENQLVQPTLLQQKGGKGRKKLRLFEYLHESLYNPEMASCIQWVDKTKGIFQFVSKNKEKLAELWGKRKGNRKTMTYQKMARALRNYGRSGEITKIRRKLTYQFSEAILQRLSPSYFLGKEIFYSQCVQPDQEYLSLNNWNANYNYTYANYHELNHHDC
# In short: as §1
# EHF = molecular target: T3, EHF (Homo sapiens, UniProt Q9NZC4 1-300); details: protein: recombinant; tags: N-terminal GST; dsDNA, one strand shown
# T3 sequence: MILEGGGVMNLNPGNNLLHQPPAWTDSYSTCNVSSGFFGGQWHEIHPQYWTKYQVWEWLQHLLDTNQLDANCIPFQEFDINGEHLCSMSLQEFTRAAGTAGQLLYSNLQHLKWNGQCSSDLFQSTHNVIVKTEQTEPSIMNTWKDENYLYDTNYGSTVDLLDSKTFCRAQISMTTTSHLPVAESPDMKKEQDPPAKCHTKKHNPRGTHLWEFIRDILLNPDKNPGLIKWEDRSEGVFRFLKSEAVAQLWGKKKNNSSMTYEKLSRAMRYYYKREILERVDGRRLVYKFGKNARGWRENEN
# In short: as §1
# SPDEF = molecular target: T4, SPDEF (Homo sapiens, UniProt O95238 1-335); details: protein: recombinant; tags: N-terminal GST; dsDNA, one strand shown
# T4 sequence: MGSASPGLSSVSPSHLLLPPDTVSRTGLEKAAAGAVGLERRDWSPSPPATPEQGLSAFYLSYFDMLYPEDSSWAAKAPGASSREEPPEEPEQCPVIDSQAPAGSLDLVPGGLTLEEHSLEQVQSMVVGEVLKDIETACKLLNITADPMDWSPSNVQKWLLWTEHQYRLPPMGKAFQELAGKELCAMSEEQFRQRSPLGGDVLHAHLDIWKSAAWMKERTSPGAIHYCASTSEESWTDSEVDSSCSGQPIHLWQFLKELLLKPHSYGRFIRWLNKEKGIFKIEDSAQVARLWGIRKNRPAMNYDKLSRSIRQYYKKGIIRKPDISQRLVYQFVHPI
# In short: as §1
# ETV7 = molecular target: T5, ETV7 (Homo sapiens, UniProt Q9Y603 1-341); details: protein: recombinant; tags: N-terminal GST; dsDNA, one strand shown
# T5 sequence: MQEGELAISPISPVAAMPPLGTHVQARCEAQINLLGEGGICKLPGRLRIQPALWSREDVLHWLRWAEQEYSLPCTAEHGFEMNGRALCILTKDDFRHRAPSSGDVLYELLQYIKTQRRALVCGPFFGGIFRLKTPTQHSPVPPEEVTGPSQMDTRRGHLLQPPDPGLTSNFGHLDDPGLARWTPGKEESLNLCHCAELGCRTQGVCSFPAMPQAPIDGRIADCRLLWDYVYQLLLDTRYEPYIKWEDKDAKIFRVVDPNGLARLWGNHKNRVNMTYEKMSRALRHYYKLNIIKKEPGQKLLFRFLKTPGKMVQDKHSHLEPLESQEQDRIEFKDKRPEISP
# In short: as §1
# ERF = molecular target: T6, ERF (Homo sapiens, UniProt P50548 1-548); details: protein: recombinant; tags: N-terminal GST; dsDNA, one strand shown
# T6 sequence: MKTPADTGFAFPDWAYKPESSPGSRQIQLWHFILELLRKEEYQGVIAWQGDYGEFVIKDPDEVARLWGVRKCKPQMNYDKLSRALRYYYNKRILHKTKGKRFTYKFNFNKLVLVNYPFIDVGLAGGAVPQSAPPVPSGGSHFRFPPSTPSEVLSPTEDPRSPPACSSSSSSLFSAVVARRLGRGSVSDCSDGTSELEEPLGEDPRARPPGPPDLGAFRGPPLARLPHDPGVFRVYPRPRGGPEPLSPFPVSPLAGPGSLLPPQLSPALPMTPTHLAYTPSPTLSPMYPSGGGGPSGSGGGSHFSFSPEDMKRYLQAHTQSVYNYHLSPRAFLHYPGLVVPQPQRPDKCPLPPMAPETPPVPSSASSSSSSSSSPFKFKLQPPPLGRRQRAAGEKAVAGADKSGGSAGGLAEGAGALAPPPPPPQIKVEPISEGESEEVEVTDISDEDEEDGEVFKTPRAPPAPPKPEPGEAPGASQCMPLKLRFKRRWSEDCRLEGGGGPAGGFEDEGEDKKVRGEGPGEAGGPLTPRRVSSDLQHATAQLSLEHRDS
# In short: as §1
# SPIB = SPIB (Homo sapiens, UniProt Q01892 1-262); details: protein: recombinant; tags: N-terminal GST; dsDNA, one strand shown
# In short: as §1
# ERG = molecular target: T7, ERG (Homo sapiens, UniProt P11308 1-479); details: protein: recombinant; tags: N-terminal GST; dsDNA, one strand shown
# T7 sequence: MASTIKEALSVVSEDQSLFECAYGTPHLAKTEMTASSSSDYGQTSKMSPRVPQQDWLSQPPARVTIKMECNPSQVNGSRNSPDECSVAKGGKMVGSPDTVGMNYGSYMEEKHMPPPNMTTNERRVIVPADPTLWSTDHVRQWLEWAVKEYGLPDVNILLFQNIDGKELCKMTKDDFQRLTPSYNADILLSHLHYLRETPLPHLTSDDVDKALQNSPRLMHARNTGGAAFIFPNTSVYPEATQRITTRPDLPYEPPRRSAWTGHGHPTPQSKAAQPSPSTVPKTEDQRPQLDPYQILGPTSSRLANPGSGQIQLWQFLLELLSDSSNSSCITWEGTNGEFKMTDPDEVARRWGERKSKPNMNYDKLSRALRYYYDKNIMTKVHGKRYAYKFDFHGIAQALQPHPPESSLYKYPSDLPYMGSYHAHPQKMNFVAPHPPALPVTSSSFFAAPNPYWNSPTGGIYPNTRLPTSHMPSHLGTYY
# In short: as §1
# SPI1 = SPI1 (Homo sapiens, UniProt P17947 1-270); details: protein: recombinant; tags: N-terminal GST; dsDNA, one strand shown
# In short: as §1
# Chain of HSF1 (Q00613 whole entry): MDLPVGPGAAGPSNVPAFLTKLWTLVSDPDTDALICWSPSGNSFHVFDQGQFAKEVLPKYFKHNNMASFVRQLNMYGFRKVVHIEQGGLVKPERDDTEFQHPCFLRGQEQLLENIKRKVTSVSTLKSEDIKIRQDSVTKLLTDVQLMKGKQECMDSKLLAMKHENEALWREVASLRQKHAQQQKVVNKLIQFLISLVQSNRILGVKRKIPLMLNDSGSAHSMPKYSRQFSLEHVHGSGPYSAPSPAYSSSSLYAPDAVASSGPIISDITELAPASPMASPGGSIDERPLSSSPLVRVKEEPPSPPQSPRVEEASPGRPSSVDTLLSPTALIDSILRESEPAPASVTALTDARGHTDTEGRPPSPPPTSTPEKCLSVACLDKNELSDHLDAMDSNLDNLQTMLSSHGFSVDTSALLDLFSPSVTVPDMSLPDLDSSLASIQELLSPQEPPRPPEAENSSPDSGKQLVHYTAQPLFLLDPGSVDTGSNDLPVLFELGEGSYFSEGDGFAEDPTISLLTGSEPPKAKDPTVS
# Chain of CRX (O43186 whole entry): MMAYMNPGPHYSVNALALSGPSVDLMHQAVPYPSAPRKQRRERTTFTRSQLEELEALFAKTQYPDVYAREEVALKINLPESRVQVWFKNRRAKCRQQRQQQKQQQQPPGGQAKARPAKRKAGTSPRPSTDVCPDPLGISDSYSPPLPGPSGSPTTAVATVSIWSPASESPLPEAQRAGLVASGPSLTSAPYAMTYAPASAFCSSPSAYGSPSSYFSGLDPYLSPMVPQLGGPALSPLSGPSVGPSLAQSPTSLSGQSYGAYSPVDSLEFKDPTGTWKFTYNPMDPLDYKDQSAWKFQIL
# Chain of ELF1 (P32519 whole entry, the tested form may be a part): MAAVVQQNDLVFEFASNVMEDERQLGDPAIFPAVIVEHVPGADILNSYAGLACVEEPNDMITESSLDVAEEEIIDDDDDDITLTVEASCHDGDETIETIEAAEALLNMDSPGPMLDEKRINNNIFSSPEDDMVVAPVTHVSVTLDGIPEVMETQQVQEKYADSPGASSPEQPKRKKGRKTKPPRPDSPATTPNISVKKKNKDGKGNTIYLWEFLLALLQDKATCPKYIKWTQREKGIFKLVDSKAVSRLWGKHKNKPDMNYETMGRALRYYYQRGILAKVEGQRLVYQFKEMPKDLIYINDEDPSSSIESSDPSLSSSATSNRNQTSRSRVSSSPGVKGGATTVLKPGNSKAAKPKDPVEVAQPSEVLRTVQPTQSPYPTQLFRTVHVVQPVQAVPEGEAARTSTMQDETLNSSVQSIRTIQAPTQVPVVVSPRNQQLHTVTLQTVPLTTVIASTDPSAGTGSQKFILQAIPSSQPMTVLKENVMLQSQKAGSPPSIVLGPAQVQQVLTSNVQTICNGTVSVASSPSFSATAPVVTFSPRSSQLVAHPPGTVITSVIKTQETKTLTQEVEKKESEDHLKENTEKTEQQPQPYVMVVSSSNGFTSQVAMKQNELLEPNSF
# Chain of SPIB (Q01892 whole entry): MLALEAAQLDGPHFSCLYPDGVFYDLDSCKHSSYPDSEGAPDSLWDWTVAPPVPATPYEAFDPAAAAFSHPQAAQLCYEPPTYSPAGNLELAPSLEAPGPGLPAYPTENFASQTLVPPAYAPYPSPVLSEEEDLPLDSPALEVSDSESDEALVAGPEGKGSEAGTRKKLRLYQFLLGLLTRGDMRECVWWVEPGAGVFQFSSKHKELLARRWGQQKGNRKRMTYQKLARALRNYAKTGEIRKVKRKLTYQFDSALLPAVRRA
# Chain of ETV1 (P50549 whole entry): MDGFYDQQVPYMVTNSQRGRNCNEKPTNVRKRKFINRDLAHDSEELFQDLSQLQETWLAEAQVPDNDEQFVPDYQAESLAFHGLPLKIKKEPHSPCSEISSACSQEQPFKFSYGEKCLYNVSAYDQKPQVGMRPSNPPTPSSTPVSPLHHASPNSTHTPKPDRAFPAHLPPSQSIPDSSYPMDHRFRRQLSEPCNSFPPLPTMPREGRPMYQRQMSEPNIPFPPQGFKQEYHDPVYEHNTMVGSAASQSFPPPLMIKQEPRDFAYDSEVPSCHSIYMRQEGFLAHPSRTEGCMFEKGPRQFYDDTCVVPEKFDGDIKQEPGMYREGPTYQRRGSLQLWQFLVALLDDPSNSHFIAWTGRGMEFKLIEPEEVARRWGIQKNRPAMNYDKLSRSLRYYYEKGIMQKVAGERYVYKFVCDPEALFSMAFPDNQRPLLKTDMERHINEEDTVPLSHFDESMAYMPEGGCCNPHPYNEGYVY
sequence,measurement,setting,value
CAAAGA,binding signal,ELF1,"1.01 fold enrichment (6-mer frequency, TF over GST control)"
same,binding signal,ELK3,"1.03 fold enrichment (6-mer frequency, TF over GST control)"
same,binding signal,HSF1,"1.1 fold enrichment (6-mer frequency, TF over GST control)"
same,binding signal,CRX,"1.05 fold enrichment (6-mer frequency, TF over GST control)"
same,binding signal,ETV1,"1.02 fold enrichment (6-mer frequency, TF over GST control)"
GGGATT,binding signal,HSF1,"1.75 fold enrichment (6-mer frequency, TF over GST control)"
same,binding signal,CRX,"2.71 fold enrichment (6-mer frequency, TF over GST control)"
GGCACC,binding signal,SPIC,"1.03 fold enrichment (6-mer frequency, TF over GST control)"
TAGAGA,binding signal,HSF1,"1.3 fold enrichment (6-mer frequency, TF over GST control)"
same,binding signal,CRX,"1.15 fold enrichment (6-mer frequency, TF over GST control)"
GCGAAG,binding signal,EHF,"1 fold enrichment (6-mer frequency, TF over GST control)"
same,binding signal,HSF1,"1.15 fold enrichment (6-mer frequency, TF over GST control)"
GGATTA,binding signal,HSF1,"3.05 fold enrichment (6-mer frequency, TF over GST control)"
same,binding signal,CRX,"5.42 fold enrichment (6-mer frequency, TF over GST control)"
same,binding signal,SPDEF,"1.02 fold enrichment (6-mer frequency, TF over GST control)"
AGGATC,binding signal,HSF1,"1.08 fold enrichment (6-mer frequency, TF over GST control)"
same,binding signal,CRX,"1.2 fold enrichment (6-mer frequency, TF over GST control)"
same,binding signal,SPDEF,"1.2 fold enrichment (6-mer frequency, TF over GST control)"
CAGAAC,binding signal,HSF1,"1.62 fold enrichment (6-mer frequency, TF over GST control)"
same,binding signal,ETV7,"1.03 fold enrichment (6-mer frequency, TF over GST control)"
AGACTC,binding signal,SPIC,"1.06 fold enrichment (6-mer frequency, TF over GST control)"
GCGAAC,binding signal,HSF1,"1.03 fold enrichment (6-mer frequency, TF over GST control)"
same,binding signal,ERF,"1.05 fold enrichment (6-mer frequency, TF over GST control)"
same,binding signal,ETV7,"1.04 fold enrichment (6-mer frequency, TF over GST control)"
TTCGTG,binding signal,SPIB,"1.04 fold enrichment (6-mer frequency, TF over GST control)"
same,binding signal,HSF1,"1.1 fold enrichment (6-mer frequency, TF over GST control)"
GTGGAT,binding signal,ERG,"1 fold enrichment (6-mer frequency, TF over GST control)"
same,binding signal,SPI1,"1.06 fold enrichment (6-mer frequency, TF over GST control)"
same,binding signal,ELK3,"1.04 fold enrichment (6-mer frequency, TF over GST control)"
same,binding signal,HSF1,"1.01 fold enrichment (6-mer frequency, TF over GST control)"
same,binding signal,CRX,"1.25 fold enrichment (6-mer frequency, TF over GST control)"
AATCGT,binding signal,HSF1,"1.01 fold enrichment (6-mer frequency, TF over GST control)"
same,binding signal,CRX,"1.15 fold enrichment (6-mer frequency, TF over GST control)"
AGCGAA,binding signal,EHF,"1.06 fold enrichment (6-mer frequency, TF over GST control)"
same,binding signal,HSF1,"1.02 fold enrichment (6-mer frequency, TF over GST control)"
GAAAGT,binding signal,HSF1,"1.26 fold enrichment (6-mer frequency, TF over GST control)"
same,binding signal,ETV7,"1 fold enrichment (6-mer frequency, TF over GST control)"
